# Compound activity deposited in PubChem by National Center for Advancing Translational Sciences (NCATS).
# The list is not random: actives were taken first. Their share in the collection is about 19%.
# HT1080-NT tox: kills 2HG-producing HT-1080-NT fibrosarcoma cells; HT-1080-NT fibrosarcoma viability, CellTiter-Glo ATP luminescence, 48 h; Potency, µM (titrated, usually from 46.1 µM), for the others: at the top dose activity, negative = less viability, hits mostly cytotoxic; 360,000 tested, 1.6% active;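 also: NT is the 2HG producing partner of a matched IDH1 knockdown line; potency is read from the fitted curve at half-maximal effect; 0% = DMSO-treated cells and -100% = media-only wells without cells; nearly all actives have a fitted effect of over 55% in size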
#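 Luminescent CellTiter-Glo readout after 48 hours of compound exposure at 37 degrees C defined viability of HT-1080-NT cells. Activity was normalized to DMSO wells and cell-free media wells; concentration-response curves were fitted and assigned curve classes.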
# HT1080 IDH1KD tx: toxicity to HT-1080 IDH1 knockdown cells (counter line). HT-1080 IDH1 knockdown viability, ATP luminescence, 48 h. Potency, µM (doses to about 46.1 µM), for the others: at the highest dose activity, negative = toxicity, usual class: cytotoxic. 360,000 tested, 2% active;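 also: potency is read from the fitted curve at half-maximal effect; 0% = DMSO wells and -100% = cell-free medium wells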
#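 CellTiter-Glo luminescence after 48 h compound exposure at 37 degrees C of IDH1-knockdown HT-1080 cells in 5% FBS RPMI. %Activity scaled between DMSO wells and cell-free media wells, with curves fitted and assigned curve classes.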
# DT40 TDP1 CPT: DT40-hTDP1 cell growth loss with CPT; chicken DT40 Tdp1-/-;hTDP1 cells + 20 nM CPT, ATP luminescence, 48 h; Potency, µM (highest dose often 46.2 µM), for the others: at the top dose activity change, negative = growth inhibition, most hits filed as inhibitors; 420,000 tested, 12% active; also: potency is read from the fitted curve at half-maximal effect; nearly all actives have a fitted effect of over 55% in size
#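 Chicken DT40 Tdp1-/- cells stably complemented with human TDP1 were seeded at 400 cells/well in medium containing 20 nM camptothecin, exposed to pin-transferred compounds, and grown at 37 °C for at least 48 hr. Viability was read as ATP luminescence.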
# TDP1 cell noCPT: qHTS for Inhibitors of human tyrosyl-DNA phosphodiesterase 1 (TDP1): qHTS in cells in absence of CPT | DT40 Tdp1-/- hTDP1 cells, no CPT, ATP luminescence, 48 h | 420,000 tested, 15% active | AID 686978, 2013 | Potency, µM (titrated, usually from 46.2 µM), inactives show at the top dose activity change, negative = growth inhibition, usual class: inhibitors; also: potency is read from the fitted curve at half-maximal effect; nearly all actives have a fitted effect of over 55% in size
#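 A cellular qHTS used chicken DT40 cells lacking endogenous Tdp1 but carrying stably transfected human TDP1. Compounds were applied without camptothecin, and cell growth kinetics were judged by ATP-dependent luminescence after ≥48 hr.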
# ELG1 repair inh: ELG1-dependent DNA repair inhibition. HEK293T ELG1-luciferase reporter, luminescence, 16 h; DNA damage induced by 5-fluorouridine. 330,000 tested, 2.3% active. AID 504467. Potency, µM (titrated, usually from 46.1 µM), for inactives: at the top dose activity change, negative = inhibition, usual class: inhibitors; also: potency is read from the fitted curve at half-maximal effect; nearly all actives have a fitted effect of over 55% in size
#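 DMSO vehicle served as the neutral condition. Each well held 2,000 cells given 5-fluorouridine plus compound; after 16 hr at 37 °C/5% CO2, ONE-Glo was added and luciferase measured 30 min later.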
# IL-1B inflam inh: blocks inflammasome-driven IL-1 beta release | activity change, % at 57.5 µM | 360,000 tested, 4.7% active | AID 743279 | THP-1 LPS/ATP IL-1B secretion, AlphaLISA, 16 h; hits give low values; in the data active = activity change below about -50%; inconclusive = mostly about -30% to -49%
#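 Secreted IL-1B measured by AlphaLISA bead assay after 16 h compound exposure of THP-1 cells; compounds (final up to 57.5 uM) added 1 h before LPS (250 ng/mL) and ATP (1.25 mM) stimulation; lower signal means less secretion.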
# An asterisk follows results filed as active; ? = inconclusive; / = no result given; ! = not active in a repeat; [ ] = remark or other dose. Unless noted, calls follow the shape of the dose curve; as a rule, active = well fitted curve in the direction sought with a large enough effect; inconclusive = small, poorly fitted or top-dose-only effect, or another doubt; inactive = no such curve, though single readings can be large; an effect the other way counts as inactive or inconclusive. Unless noted, % is scaled to controls: 0 for no effect and ±100 for the full control effect.
SMILES,HT1080-NT tox,HT1080 IDH1KD tx,DT40 TDP1 CPT,TDP1 cell noCPT,ELG1 repair inh,IL-1B inflam inh
C/C(=N\NC(=O)c1ccc(NS(=O)(=O)c2cccs2)cc1)c1ccc(O)cc1O,?,23.1µM*,?,?,?,164.6
O=C(NCCCC1CCCC1)C1CCC(=O)N(Cc2ccc(Cl)cc2)C1 (centres undefined),-1.0%,-23.3%,?,?,?,-68.6*
CCOC(=O)SC1=N/C(=C\c2ccc(N(C)C)cc2)C(=O)S1,-10.4%[9.24 µM],?,-22.8%,-14.5%,?,38.1
CC1(C)CN(c2ccccc2)N(Cc2ccc(F)cc2)C1=O,-0.4%,-24.7%,9.2µM*,9.2µM*,-14.2%,15.9
CCOc1cc(-c2ccc3c(c2)OCO3)cc(=[O+]CC)c2c(C)oc(C)c12,/,/,?,14.1µM*,/,/
CCCc1c(C(=O)N/N=C/C2CC=CCC2)nnn1-c1nonc1N (centres undefined),-1.8%,-4.7%,-8.2%,-11.0%,/,-27.5
Fc1ccc(CNCCC(Cc2ccccc2)c2ccco2)cc1 (centres undefined),?,-26.9%,-27.0%,?,-12.3%,-79.7*
COc1cccc(C(=O)Nc2cc(C(=O)NCc3ccc(C)cc3)ccc2N2CCC3(CC2)CC(c2cccc(Br)c2)=NO3)c1,0.0%,0.0%,-12.5%,-8.9%,0.9%,-5.3
CC1CCN(CC(=O)n2c3c(c4ccccc42)CCCC3)CC1,?,?,?,?,6.6%,-14.3
CCOc1ccc(-n2c(SCc3cc(=O)oc4cc(C)ccc34)nnc2-c2cccnc2)cc1,7.2%,13.8%,?,?,-6.8%,-54.4*
CCOc1ccc(Nc2nc3cc(Cl)c(Cl)cc3nc2-n2nc(C)cc2C)cc1,/,/,2.9%,3.8%,/,/
CC(C)Cn1c(N)c(C(=O)COC(=O)c2ccc(Br)cc2)c(=O)n(C)c1=O,-12.3%,-23.3%,?,23.1µM*,20.6µM*,?
O=C1OC2(c3ccccc31)c1ccccc1-c1ccccc12,-25.8%,?,-13.5%,?,/,-3.7
Cn1c(COc2ccc([N+](=O)[O-])cc2)nnc1SCC(=O)NCC1CCCO1 (centres undefined),6.7%,-0.9%,19.4%,-5.8%,-6.5%,5.5
Cc1ccsc1CN(C)C(=O)CN1C(=O)NC2(CCCc3ccccc32)C1=O (centres undefined),1.3%,-1.3%,-22.2%,-5.8%,4.5%,-14.4
Cn1nc(C(=O)Nc2ccc(S(=O)(=O)N3CCOCC3)cc2)c2ccccc2c1=O,5.9%,0.2%,?,?,?,16.7
Cc1ccccc1C(=O)NCC(c1cccnc1)N1CCc2ccccc21 (centres undefined),/,/,?,18.4µM*,/,/
O=C(Nc1cccc(S(=O)(=O)NC2=NCCC2)c1)c1cc(-c2ccco2)nc2ccccc12,-1.1%,-16.4%,-28.7%,-29.2%,-26.3%,34.7
O=C1CSC2(N1)C1CC3CC(C1)CC2C3 (centres undefined),1.2%,-1.5%,-20.9%,-16.4%,0.0%,29.4
COc1ccc(OC)c(C2=NOC(C(=O)N3CCN(c4ccccc4)CC3)C2)c1 (centres undefined),-5.3%,6.2%,?,?,-5.7%,-10.4
Cc1ccc(C)c(NC(=O)c2cnc3sc(N4CCOCC4)nn3c2=O)c1,/,/,-7.2%,-13.4%,/,/
COc1ccc(-c2nn(C)c3sc(C(=O)N4CCN(c5cccc(Cl)c5)CC4)cc23)cc1OC,/,/,14.6µM*,-72.9%,/,/
COc1ccc(NC(=O)Nc2cccc(OC)c2)cc1,-1.9%,6.2%,-15.8%,-0.9%,/,-75.4*
COc1cccc(/C=N/Nc2nc(Nc3ccccc3)nc(-n3nc(C)cc3C)n2)c1O,6.51µM*,7.31µM*,0.82µM*,0.581µM*,2.59µM*,-0.3
CCN(CC)CCNC(=O)c1cc(Nc2ccc(OC)c(OC)c2)nc2ccccc12,-21.5%,?,-25.1%,11.2%,0.3%,-58.0*
SMILES,HT1080-NT tox,HT1080 IDH1KD tx,DT40 TDP1 CPT,TDP1 cell noCPT,ELG1 repair inh,IL-1B inflam inh
CCOC(=O)c1c(NC(=S)N2CCN(C)CC2)sc(C)c1-c1ccccc1,?,?,?,?,-9.0%,?
CCCCCC1=C(C(=O)OC)C(C(=O)OCC)N(S(=O)(=O)C(F)(F)F)c2ccccc21 (centres undefined),9.7%,3.9%,?,20.6µM*,?,12.7
COc1ccc(-c2nc(SC)n(C)c(=O)c2C#N)cc1OC,1.2%,0.8%,?,?,?,-76.3*
OCC1(CCOc2ccccc2)CCN(Cc2ccccc2C(F)(F)F)CC1,?,-24.8%,-12.5%,-27.3%,-12.5%,-55.1*
O=[N+]([O-])c1ccccc1S(=O)(=O)N1CCN(Cc2ccsc2)CC1,5.2%,4.6%,7.2%,-13.4%,7.5%,12.0
COCCn1c(SCC(=O)c2ccc(C)cc2C)nc2cc(C(=O)NC3CCCC3)ccc2c1=O,/,/,4.0%,-18.1%,/,/
N#Cc1c(N)n(Cc2ccccc2)c(=O)c2cc([N+](=O)[O-])ccc12,-1.6%,-8.7%,16.4µM*,18.4µM*,9.6%,-18.6
O=C1CC(Cc2ccccc2)C(=O)N1CCc1ccc2c(c1)OCO2 (centres undefined),3.5%,-1.0%,-1.4%,-9.7%,-9.4%,-12.0
CC(=O)[C@]1(O)CCC2C3CC(C)C4=CC(=O)C=CC4(C)[C@@]3(F)C(O)C[C@]21C (some centres undefined),/,/,4.0%,-11.5%,/,/
COc1ccc(C(=O)/C=C/c2ccc(N3CCCCC3)c([N+](=O)[O-])c2)c(OC)c1,-21.3%,?,?,20.6µM*,-4.6%,?
COc1ccc(NC(=S)N/N=C/c2ccc(F)cc2)cc1OC,14.1%,10.8%,?,?,14.4%,-2.0
CN1CCN(Cn2cc(/C=C/C(=O)c3ccccc3)c3ccccc32)CC1,4.8%,-0.2%,-26.3%,?,?,-65.9*
C[C@H]1CN([C@@H](C)CO)S(=O)(=O)c2ccc(Br)cc2O[C@H]1CN(C)S(=O)(=O)c1ccccc1F,-0.1%,-2.1%,2.9%,4.5%,/,20.1
O=C(CSc1ccc2ccccc2c1)Nc1ccncc1,-23.0%,-24.6%,?,14.6µM*,-12.2%,-0.2
COc1cccc(CC(=O)NCc2ccc3c(c2)CCN3C(C)=O)c1,/,/,-10.1%,-26.2%,/,/
